Common to all, as to assay: DAPPL (digital affinity profiling via proximity ligation, sequencing); 10 mM Tris-HCl pH 7.5, 50 mM NaCl, 1 mM DTT, 4% glycerol, room temperature, 30 min; GST-TFs on glutathione beads, 16-mer random dsDNA library, 0.1% formaldehyde crosslink after washing; high values mean tight binding
Holding throughout (conditions): protein: recombinant; tags: N-terminal GST; dsDNA, one strand shown

The target of one assay is T1, FLI1 (Homo sapiens, UniProt Q01543 1-452).
T1 sequence: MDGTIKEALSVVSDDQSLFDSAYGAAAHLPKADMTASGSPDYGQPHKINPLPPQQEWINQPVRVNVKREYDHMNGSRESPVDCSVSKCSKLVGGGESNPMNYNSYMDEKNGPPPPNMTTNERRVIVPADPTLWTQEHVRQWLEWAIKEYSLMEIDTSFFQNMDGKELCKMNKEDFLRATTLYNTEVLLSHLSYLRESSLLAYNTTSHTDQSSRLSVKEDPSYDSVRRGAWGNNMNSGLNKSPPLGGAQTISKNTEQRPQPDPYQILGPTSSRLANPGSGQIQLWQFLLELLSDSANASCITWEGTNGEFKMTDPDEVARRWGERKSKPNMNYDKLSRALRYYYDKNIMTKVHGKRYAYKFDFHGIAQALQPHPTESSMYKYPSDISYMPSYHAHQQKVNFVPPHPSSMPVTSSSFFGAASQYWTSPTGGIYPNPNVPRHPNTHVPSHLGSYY
The gist of the method: (§1)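 Beads coated with glutathione captured GST-fused human transcription factors that had been expressed in yeast, and the factors were then given DNA barcodes and pooled with a tag-only sample. The pools were incubated with 200 nmole of a random double-stranded 16-mer DNA library in Tris/NaCl/DTT/glycerol buffer for 30 min at room temperature, washed, crosslinked with 0.1% formaldehyde and proximity-ligated with BsaI/T4 ligase at 37 °C for 1 h. PCR amplification and Illumina NextSeq500 sequencing came last. Binding signal is each hexamer's read frequency for a factor divided by its frequency for the tag-only sample.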

The next assay addresses T2, ELK1 (Homo sapiens, UniProt P19419 1-428).
T2 sequence: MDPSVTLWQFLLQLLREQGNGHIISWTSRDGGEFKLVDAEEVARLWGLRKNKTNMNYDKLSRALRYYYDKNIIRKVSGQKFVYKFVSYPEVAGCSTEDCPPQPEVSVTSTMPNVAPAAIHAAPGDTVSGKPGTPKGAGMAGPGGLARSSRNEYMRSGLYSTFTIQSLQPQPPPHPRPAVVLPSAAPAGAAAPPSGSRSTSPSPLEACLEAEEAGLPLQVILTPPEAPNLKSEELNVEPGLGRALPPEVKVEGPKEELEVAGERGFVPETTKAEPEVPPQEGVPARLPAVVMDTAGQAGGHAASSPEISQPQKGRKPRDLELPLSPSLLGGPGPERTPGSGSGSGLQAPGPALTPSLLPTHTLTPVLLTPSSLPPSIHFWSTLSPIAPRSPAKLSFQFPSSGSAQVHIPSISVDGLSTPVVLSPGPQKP
The gist of the method:
as §1

A further assay concerns the target T3, GABPA (Homo sapiens, UniProt Q06546 1-454).
T3 sequence: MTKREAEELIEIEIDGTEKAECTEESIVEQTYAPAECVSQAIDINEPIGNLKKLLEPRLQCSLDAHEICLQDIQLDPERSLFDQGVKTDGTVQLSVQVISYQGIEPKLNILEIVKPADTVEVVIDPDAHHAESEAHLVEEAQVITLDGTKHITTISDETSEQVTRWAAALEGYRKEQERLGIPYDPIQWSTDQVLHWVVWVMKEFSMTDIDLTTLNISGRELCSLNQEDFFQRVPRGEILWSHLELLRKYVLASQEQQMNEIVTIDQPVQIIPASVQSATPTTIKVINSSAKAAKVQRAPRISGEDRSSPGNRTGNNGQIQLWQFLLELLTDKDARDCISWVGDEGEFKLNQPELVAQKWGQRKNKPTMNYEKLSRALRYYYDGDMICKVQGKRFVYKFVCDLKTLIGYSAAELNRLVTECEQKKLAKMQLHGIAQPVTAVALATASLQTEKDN
The gist of the method:
as §1

The target in another assay is T4, ERG (Homo sapiens, UniProt P11308 1-479).
T4 sequence: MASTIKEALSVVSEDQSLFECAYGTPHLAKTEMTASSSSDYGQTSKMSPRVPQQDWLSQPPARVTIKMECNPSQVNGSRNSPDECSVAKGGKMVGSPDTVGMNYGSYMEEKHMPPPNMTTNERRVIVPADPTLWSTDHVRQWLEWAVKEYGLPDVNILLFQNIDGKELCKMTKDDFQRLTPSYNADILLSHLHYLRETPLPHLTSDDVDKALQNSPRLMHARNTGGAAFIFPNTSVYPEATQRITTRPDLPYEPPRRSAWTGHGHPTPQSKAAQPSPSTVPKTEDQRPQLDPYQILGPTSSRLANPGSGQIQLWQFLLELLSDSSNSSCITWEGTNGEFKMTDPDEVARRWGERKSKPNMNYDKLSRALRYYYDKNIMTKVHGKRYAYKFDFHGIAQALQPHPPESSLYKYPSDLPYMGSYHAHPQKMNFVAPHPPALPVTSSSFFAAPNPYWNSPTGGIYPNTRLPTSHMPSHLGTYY
The gist of the method:
as §1

The target of another assay is ELF1 (Homo sapiens, UniProt P32519 1-619). The gist of the method:
as §1

In the next assay the target is T5, EHF (Homo sapiens, UniProt Q9NZC4 1-300).
T5 sequence: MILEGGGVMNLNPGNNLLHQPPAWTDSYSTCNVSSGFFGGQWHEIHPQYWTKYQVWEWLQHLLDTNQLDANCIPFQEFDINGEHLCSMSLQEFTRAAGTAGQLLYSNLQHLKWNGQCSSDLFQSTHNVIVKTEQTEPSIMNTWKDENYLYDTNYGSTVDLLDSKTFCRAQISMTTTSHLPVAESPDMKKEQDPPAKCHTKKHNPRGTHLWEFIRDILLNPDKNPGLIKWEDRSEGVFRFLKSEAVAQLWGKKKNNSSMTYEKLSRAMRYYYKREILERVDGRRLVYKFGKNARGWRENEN
The gist of the method: as §1

Another assay deals with SPI1 (Homo sapiens, UniProt P17947 1-270). The gist of the method: as §1
The next assay addresses SPIB (Homo sapiens, UniProt Q01892 1-262). The gist of the method:
as §1

The target of another assay is T6, ELK3 (Homo sapiens, UniProt P41970 1-407).
T6 sequence: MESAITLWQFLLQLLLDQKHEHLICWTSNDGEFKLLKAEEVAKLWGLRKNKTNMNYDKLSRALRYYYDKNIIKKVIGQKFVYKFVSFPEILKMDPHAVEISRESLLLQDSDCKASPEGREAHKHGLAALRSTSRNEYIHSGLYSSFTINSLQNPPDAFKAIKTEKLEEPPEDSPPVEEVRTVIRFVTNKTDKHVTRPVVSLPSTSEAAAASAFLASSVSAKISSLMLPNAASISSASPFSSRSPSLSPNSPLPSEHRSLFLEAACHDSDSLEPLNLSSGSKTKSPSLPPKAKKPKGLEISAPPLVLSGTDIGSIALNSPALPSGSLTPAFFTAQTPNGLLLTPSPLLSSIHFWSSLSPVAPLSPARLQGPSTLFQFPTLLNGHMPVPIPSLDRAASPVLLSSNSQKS
The gist of the method:
as §1

In a further assay the target is T7, FEV (Homo sapiens, UniProt Q99581 1-238).
T7 sequence: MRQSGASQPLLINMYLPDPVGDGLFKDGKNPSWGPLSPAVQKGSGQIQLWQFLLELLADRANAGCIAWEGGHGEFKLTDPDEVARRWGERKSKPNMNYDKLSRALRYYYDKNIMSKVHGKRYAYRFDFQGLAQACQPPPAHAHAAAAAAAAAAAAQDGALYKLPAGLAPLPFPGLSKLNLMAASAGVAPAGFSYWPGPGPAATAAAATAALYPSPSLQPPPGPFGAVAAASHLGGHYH
The gist of the method:
as §1

In the next assay the target is ETV5 (Homo sapiens, UniProt P41161 1-510). The gist of the method: as §1
The next assay addresses T8, SPIC (Homo sapiens, UniProt Q8N5J4 1-248).
T8 sequence: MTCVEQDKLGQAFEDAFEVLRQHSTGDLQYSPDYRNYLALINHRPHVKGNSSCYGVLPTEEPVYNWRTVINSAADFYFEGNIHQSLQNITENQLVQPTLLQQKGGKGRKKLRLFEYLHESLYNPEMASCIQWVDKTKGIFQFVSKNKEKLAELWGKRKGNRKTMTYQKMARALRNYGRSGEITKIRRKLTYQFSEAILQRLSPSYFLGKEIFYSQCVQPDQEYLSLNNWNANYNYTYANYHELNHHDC
The gist of the method: as §1

The next assay deals with ELF4 (Homo sapiens, UniProt Q99607 1-663). The gist of the method: as §1
A further assay addresses ETV1 (Homo sapiens, UniProt P50549 1-477). The gist of the method: as §1
The next assay has as its target T9, ERF (Homo sapiens, UniProt P50548 1-548).
T9 sequence: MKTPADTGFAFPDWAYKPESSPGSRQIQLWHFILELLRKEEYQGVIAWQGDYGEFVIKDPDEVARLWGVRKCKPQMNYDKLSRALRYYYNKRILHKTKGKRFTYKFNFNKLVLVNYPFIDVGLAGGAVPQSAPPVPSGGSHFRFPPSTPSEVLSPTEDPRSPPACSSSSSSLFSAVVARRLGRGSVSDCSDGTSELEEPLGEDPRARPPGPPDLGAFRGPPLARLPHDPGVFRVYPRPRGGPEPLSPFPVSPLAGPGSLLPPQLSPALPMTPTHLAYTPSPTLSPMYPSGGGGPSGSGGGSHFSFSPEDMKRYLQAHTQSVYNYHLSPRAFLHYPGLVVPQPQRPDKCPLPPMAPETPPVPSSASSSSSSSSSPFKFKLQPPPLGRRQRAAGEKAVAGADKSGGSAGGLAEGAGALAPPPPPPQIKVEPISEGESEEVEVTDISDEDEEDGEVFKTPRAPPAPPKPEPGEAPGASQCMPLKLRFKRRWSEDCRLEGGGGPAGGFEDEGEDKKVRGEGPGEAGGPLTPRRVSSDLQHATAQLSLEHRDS
The gist of the method:
as §1

The target in another assay is T10, ETV3L (Homo sapiens, UniProt Q6ZN32 1-361).
T10 sequence: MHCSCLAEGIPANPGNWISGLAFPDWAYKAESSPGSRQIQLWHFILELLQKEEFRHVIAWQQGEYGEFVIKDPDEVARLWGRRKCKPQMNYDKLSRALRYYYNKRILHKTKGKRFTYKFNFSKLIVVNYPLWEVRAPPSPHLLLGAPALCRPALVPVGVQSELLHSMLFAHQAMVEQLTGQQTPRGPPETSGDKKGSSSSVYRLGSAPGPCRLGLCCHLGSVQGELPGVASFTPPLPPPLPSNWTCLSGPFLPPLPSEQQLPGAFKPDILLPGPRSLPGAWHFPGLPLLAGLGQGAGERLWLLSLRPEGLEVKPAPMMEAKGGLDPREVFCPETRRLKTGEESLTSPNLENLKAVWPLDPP
The gist of the method: as §1

In a further assay the target is T11, ETS2 (Homo sapiens, UniProt P15036 1-469).
T11 sequence: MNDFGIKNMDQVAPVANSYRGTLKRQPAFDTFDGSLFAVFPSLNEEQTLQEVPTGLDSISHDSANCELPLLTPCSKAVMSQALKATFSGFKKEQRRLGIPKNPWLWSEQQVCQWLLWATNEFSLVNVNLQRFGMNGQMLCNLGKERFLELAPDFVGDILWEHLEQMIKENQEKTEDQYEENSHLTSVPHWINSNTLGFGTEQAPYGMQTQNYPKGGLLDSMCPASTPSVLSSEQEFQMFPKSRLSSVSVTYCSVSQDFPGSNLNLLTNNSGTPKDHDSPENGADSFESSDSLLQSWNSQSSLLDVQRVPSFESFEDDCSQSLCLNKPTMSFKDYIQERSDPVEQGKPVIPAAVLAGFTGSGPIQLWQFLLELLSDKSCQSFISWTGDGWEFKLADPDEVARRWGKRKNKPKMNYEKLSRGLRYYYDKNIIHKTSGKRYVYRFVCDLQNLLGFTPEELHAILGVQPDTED
The gist of the method: as §1

The target in another assay is T12, ELF5 (Homo sapiens, UniProt Q9UKW6-2 1-255).
T12 sequence: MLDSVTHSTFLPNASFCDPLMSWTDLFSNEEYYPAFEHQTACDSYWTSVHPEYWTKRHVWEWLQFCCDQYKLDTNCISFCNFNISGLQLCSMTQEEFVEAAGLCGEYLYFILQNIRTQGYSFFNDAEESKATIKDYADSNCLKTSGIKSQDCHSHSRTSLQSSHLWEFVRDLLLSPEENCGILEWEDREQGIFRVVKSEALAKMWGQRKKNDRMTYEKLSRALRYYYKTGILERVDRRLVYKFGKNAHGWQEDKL
The gist of the method:
as §1

For the next assay, the target named is T13, ETV3 (Homo sapiens, UniProt P41162-2 1-143).
T13 sequence: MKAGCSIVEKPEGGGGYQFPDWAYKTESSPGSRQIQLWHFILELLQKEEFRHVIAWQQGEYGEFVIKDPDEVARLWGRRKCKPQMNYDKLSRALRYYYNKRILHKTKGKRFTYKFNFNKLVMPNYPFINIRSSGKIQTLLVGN
The gist of the method:
as §1

The next assay deals with ETV6 (Homo sapiens, UniProt P41212 1-452). The gist of the method:
as §1

These results are taken from article PMC7862700, “An all-to-all approach to the identification of sequence-specific readers for epigenetic DNA modifications on cytosine”.

SPIB, sequence (Q01892 whole entry): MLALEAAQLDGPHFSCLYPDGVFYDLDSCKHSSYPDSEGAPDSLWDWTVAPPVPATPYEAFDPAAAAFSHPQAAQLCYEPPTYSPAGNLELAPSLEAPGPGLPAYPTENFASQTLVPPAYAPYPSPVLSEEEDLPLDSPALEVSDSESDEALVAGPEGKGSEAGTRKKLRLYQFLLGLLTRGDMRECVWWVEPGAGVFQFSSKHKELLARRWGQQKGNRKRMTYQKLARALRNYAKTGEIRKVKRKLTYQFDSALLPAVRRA
ETV1, sequence (P50549 whole entry): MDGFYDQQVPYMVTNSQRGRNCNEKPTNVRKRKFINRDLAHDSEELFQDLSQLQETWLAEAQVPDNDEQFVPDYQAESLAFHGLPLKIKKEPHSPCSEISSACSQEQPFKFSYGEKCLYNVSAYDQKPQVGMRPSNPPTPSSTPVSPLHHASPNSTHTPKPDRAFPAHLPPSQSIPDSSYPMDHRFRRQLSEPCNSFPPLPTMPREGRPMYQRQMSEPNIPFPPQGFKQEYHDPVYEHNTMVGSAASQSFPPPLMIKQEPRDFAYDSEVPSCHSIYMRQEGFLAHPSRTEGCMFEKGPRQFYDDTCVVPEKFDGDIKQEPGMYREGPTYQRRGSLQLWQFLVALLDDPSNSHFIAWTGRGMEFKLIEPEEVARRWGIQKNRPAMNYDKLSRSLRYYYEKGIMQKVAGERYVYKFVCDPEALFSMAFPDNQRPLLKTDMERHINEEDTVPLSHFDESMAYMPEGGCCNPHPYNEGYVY
ELF4, sequence (Q99607 whole entry): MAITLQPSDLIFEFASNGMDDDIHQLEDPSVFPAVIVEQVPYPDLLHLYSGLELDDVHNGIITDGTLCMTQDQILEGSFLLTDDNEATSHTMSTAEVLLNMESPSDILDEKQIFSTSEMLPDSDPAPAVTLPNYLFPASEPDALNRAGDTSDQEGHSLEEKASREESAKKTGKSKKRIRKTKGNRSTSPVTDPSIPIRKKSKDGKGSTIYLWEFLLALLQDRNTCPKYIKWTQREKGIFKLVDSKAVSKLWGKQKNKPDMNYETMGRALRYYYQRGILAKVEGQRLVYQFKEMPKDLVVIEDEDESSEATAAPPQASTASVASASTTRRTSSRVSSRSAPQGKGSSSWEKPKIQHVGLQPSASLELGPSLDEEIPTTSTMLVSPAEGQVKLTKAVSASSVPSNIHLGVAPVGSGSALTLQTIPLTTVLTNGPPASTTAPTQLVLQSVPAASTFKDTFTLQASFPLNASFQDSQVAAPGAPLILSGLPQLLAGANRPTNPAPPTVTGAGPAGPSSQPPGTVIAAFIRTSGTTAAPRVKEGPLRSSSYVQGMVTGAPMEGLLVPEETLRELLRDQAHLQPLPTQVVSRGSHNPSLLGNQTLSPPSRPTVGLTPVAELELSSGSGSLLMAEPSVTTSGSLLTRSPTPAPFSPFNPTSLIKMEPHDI
ETV5, sequence (P41161 whole entry): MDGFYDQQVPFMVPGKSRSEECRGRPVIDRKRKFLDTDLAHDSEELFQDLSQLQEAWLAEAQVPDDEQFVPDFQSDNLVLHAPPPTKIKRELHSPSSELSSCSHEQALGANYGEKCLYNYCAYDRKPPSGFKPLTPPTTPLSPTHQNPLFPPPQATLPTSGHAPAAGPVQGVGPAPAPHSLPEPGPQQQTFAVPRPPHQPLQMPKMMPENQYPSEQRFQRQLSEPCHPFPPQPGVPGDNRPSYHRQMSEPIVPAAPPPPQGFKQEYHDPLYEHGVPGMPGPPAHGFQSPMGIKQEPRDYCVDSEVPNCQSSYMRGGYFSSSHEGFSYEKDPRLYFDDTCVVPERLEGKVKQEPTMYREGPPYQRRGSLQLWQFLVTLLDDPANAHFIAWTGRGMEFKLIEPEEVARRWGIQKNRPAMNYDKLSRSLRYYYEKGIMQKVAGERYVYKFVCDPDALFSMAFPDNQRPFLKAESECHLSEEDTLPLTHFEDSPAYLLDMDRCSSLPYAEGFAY
ELF1, sequence (P32519 whole entry): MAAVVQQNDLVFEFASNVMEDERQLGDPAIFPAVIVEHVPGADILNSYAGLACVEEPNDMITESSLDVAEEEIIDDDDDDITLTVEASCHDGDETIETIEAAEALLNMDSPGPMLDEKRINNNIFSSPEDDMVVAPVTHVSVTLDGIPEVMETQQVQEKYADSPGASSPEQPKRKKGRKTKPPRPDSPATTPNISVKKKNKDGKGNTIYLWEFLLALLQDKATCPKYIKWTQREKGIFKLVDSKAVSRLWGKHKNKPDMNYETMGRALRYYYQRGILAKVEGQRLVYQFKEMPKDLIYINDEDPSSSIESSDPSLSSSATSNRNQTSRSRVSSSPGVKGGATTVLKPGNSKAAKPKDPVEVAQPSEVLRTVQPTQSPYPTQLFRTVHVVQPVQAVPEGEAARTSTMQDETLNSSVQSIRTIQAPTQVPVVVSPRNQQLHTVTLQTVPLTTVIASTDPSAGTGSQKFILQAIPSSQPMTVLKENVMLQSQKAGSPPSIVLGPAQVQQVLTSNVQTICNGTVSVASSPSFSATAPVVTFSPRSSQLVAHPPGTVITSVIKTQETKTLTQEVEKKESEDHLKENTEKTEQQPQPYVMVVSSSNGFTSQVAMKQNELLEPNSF
ETV6, sequence (P41212 whole entry): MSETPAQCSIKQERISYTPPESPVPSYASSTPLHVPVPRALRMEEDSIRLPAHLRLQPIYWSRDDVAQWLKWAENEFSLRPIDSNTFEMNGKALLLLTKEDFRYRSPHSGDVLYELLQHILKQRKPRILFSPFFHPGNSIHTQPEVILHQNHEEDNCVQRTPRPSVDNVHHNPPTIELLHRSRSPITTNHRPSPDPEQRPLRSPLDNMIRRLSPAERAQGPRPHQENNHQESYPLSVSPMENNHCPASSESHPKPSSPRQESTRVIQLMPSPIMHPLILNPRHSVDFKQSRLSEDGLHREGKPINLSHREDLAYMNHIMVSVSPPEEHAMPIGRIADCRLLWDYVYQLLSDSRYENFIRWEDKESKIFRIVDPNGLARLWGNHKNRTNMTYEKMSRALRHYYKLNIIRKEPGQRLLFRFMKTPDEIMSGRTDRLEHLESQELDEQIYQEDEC

Consider AACTGA, for which the binding signal in the assay with FLI1 was 1.07 fold enrichment (6-mer frequency, TF over GST control); with ELK1, 1.08 fold enrichment (6-mer frequency, TF over GST control); with GABPA, 1.08 fold enrichment (6-mer frequency, TF over GST control); in the assay with ERG, 1.11 fold enrichment (6-mer frequency, TF over GST control); with ELF1, 1.13 fold enrichment (6-mer frequency, TF over GST control); with EHF, 1.1 fold enrichment (6-mer frequency, TF over GST control). The binding signal is 1.13 fold enrichment (6-mer frequency, TF over GST control) in the assay with SPI1; 1.15 fold enrichment (6-mer frequency, TF over GST control) with SPIB; 1.06 fold enrichment (6-mer frequency, TF over GST control) in the assay with ELK3; 1.15 fold enrichment (6-mer frequency, TF over GST control) in the assay with FEV; 1.11 fold enrichment (6-mer frequency, TF over GST control) with ETV5; 1.37 fold enrichment (6-mer frequency, TF over GST control) with SPIC. Besides, the binding signal with ELF4 was 1.05 fold enrichment (6-mer frequency, TF over GST control); with ETV1 it was 1.16 fold enrichment (6-mer frequency, TF over GST control); in the assay with ERF it was 1.08 fold enrichment (6-mer frequency, TF over GST control); in the assay with ETV3L, 1.09 fold enrichment (6-mer frequency, TF over GST control); in the assay with ETS2, 1.16 fold enrichment (6-mer frequency, TF over GST control); with ELF5 it was 1.01 fold enrichment (6-mer frequency, TF over GST control). The binding signal with ETV3 is 1.06 fold enrichment (6-mer frequency, TF over GST control); with ETV6 it was 1.1 fold enrichment (6-mer frequency, TF over GST control).
